{"source": "the supplement of paper PMC10338343", "note": "± gives the standard deviation.", "data": [{"test_system": "MILI (PIWIL2) piRISC loaded with L1MC piRNA (26 nt)", "experiment": "pre-steady-state target cleavage rate (min^-1); guide: L1MC piRNA 5'p-UAACUAAAUACUAUGCAAGCUGUAGG; higher = faster piRNA-guided slicing of the target", "settings": "auxiliary factor: 500 nM mouse GTSF1", "method_in_brief": "(§1)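 The pre-steady-state cleavage rate came from a burst-and-steady-state fit to pooled data from three Cleave-'n-Seq trials, in which uncleaved targets were sequenced and normalised to depth and to weakly complementary targets. Each reaction held 0.1 nM transcribed, DNA-blocked target RNA library and 1 nM active affinity-purified piRISC carrying one synthetic guide, with or without 500 nM GTSF1 partner protein, in HEPES–potassium acetate buffer at 33 °C for 0–8 or 0–960 min. k3 was capped at 0.0001 min^-1.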", "values": [{"sequence": "UCCUGGAUGUCGUUGCUUAGUUUUUAGUUA", "pre-steady-state target cleavage rate": "0.00856 ± 0.0044"}, {"sequence": "UCCUGGAUCAGCUUGCAAGUAUUUAGUUA", "pre-steady-state target cleavage rate": "0.0793 ± 0.011"}, {"sequence": "UCCUGGAUGAGCUUGCUUAGUAUUUACUUA", "pre-steady-state target cleavage rate": "0.124 ± 0.031"}, {"sequence": "UCCUGGAUCAGCAUGCAUAGUAUUUUGUUA", "pre-steady-state target cleavage rate": "0.16 ± 0.021"}, {"sequence": "UCCUGGAUGUCGUUGCAUAGUAUUUAGUGA", "pre-steady-state target cleavage rate": "0.193 ± 0.034"}, {"sequence": "UCCUGGAUGUGCUUGGAUAGUAAUUAGUUA", "pre-steady-state target cleavage rate": "0.0687 ± 0.014"}, {"sequence": "UCCUGGAUGUCGUAGCAUAGUAUAUAGUUA", "pre-steady-state target cleavage rate": "0.0653 ± 0.016"}, {"sequence": "UCCUGGAUGUCGAGGCAUAGUAUUUAGUUA", "pre-steady-state target cleavage rate": "0.0728 ± 0.016"}, {"sequence": "UCCUGCUACAGCUUGCAAAGAAUUUAGUUA", "pre-steady-state target cleavage rate": "0.0168 ± 0.0052"}, {"sequence": "UCCUGGAUGUCGUUGCAUAGUAAAUAGUUA", "pre-steady-state target cleavage rate": "0.0599 ± 0.019"}, {"sequence": "UCCUGGAUGUCGUUGCAUCGUAUUUAGUUA", "pre-steady-state target cleavage rate": "0.0281 ± 0.0074"}, {"sequence": "UCCUGGAUGUGGUUGCAUAGUAAUUAGUUA", "pre-steady-state target cleavage rate": "0.162 ± 0.034"}, {"sequence": "UCCUGGAUGUCCUUGGAUAGUAUUUAGUUA", "pre-steady-state target cleavage rate": "0.153 ± 0.021"}, {"sequence": "UCCUGGAUGUCCUAGCAUAGUAUAUAGUUA", "pre-steady-state target cleavage rate": "0.0912 ± 0.02"}, {"sequence": "UCCUGGAUGUCGUUGCAUGGUAUUUAGUUA", "pre-steady-state target cleavage rate": "0.0354 ± 0.01"}, {"sequence": "UCCUGGUACAGCUUGCAUUGUAUAUAGUUA", "pre-steady-state target cleavage rate": "0.087 ± 0.018"}, {"sequence": "UCCUGGAUGUCGAAGCAUAGUAUUUAGUUUA", "pre-steady-state target cleavage rate": "0.0244 ± 0.0042"}, {"sequence": "UCCUGGAUCUGCUUGCAUACUAUUUAGUUA", "pre-steady-state target cleavage rate": "0.055 ± 0.0088"}, {"sequence": "UCCUGGAUGUCGUUGCUUAGUAUUUAGUUA", "pre-steady-state target cleavage rate": "0.0857 ± 0.011"}, {"sequence": "UCCUGGAUGUCGUUGCAUAGUCAUUUAGUUA", "pre-steady-state target cleavage rate": "0.00441 ± 0.0039"}, {"sequence": "UCCUGGAUCAGCUUGCAUAGAUUUUAGUUA", "pre-steady-state target cleavage rate": "0.0267 ± 0.007"}, {"sequence": "UCCUGGAUGAGGAUGCAUAGUAUUUAGUAA", "pre-steady-state target cleavage rate": "0.116 ± 0.029"}, {"sequence": "UCCUGGUACAGCUUGCUUAGUAUUUAGUAA", "pre-steady-state target cleavage rate": "0.244 ± 0.03"}, {"sequence": "UCCUCGUACAGCUUGCAUAGUAUAUAGUUA", "pre-steady-state target cleavage rate": "0.251 ± 0.02"}, {"sequence": "UCCUGGAACAGCAUGCAUAGUAUUUAGUAA", "pre-steady-state target cleavage rate": "0.214 ± 0.019"}, {"sequence": "UCCUGGAUGUCCUUGCAUACAUUUUAGUUA", "pre-steady-state target cleavage rate": "0.00731 ± 0.0047"}, {"sequence": "UCCUGGAUGUCGUUGCAUAGUAUUUAGUCUA", "pre-steady-state target cleavage rate": "0.013 ± 0.0062"}, {"sequence": "UCCUGGUACAGCUUGGAUAGUUUUUAGUUA", "pre-steady-state target cleavage rate": "0.0597 ± 0.014"}, {"sequence": "UCCUGGAUGUCCUUGCAUAGUAAAUAGUUA", "pre-steady-state target cleavage rate": "0.034 ± 0.0081"}, {"sequence": "UCCUGGAUGUCGAACCCAUAGUAUUUAGUUA", "pre-steady-state target cleavage rate": "0.0032 ± 0.0019"}, {"sequence": "UCCUGGAUGUCGUUGCAUAGUAUUUAGUUU [g2:g18:cont:t1U]", "pre-steady-state target cleavage rate": "0.128 ± 0.016"}, {"sequence": "UCCUGGAUGUCGAAGCAUAGUAUUUAAGUUA", "pre-steady-state target cleavage rate": "0.064 ± 0.0095"}, {"sequence": "UCCUCGUACAGCUUGCAUAGUAUUAAGUUA", "pre-steady-state target cleavage rate": "0.214 ± 0.022"}, {"sequence": "UCCUGCUAGAGCUUGCAUAGUAUUUACUUA", "pre-steady-state target cleavage rate": "0.175 ± 0.042"}, {"sequence": "UCCUGGAUGUGCUUGCAAAGUAUUAAGUUA", "pre-steady-state target cleavage rate": "0.0349 ± 0.0076"}, {"sequence": "UCCUGGAUGUCGUUGCAUAGUAGUUAGUUA", "pre-steady-state target cleavage rate": "0.013 ± 0.0052"}, {"sequence": "UCCUGGAUGUGCUUGCAUAGUGAUUUAGUUA", "pre-steady-state target cleavage rate": "0.00833 ± 0.0042"}, {"sequence": "UCCUGGAUGUGCUUGCAUAGUAUUAUAGUUA", "pre-steady-state target cleavage rate": "0.15 ± 0.025"}, {"sequence": "UCCUGCUACAGCUUGCAAAGUAUUAAGUUA", "pre-steady-state target cleavage rate": "0.146 ± 0.019"}, {"sequence": "UCCUGGUACAGCUUGGAUAGUAUUUUGUUA", "pre-steady-state target cleavage rate": "0.0944 ± 0.022"}]}, {"test_system": "MILI (PIWIL2) piRISC loaded with L1MC piRNA (26 nt)", "experiment": "pre-steady-state target cleavage rate (min^-1); guide: L1MC piRNA 5'p-UAACUAAAUACUAUGCAAGCUGUAGG; MIWI and MILI are mouse PIWI proteins and EfPiwi is from a freshwater sponge; tags in brackets are library labels; higher = faster piRNA-guided slicing of the target", "settings": "auxiliary factor: none (no GTSF1)", "method_in_brief": "as §1", "values": [{"sequence": "UCCUGGAUGUCGUUGCUUAGUUUUUAGUUA", "pre-steady-state target cleavage rate": "0.00646 ± 0.0025"}, {"sequence": "UCCUGGAUCAGCUUGCAAGUAUUUAGUUA", "pre-steady-state target cleavage rate": "0.00478 ± 0.0023"}, {"sequence": "UCCUGGAUGAGCUUGCUUAGUAUUUACUUA", "pre-steady-state target cleavage rate": "0.00394 ± 0.0031"}, {"sequence": "UCCUGGAUCAGCAUGCAUAGUAUUUUGUUA", "pre-steady-state target cleavage rate": "0.00405 ± 0.0024"}, {"sequence": "UCCUGGAUGUCGUUGCAUAGUAUUUAGUGA", "pre-steady-state target cleavage rate": "0.00426 ± 0.0027"}, {"sequence": "UCCUGGAUGUGCUUGGAUAGUAAUUAGUUA", "pre-steady-state target cleavage rate": "0.00472 ± 0.0026"}, {"sequence": "UCCUGGAUGUCGUAGCAUAGUAUAUAGUUA", "pre-steady-state target cleavage rate": "0.0048 ± 0.0023"}, {"sequence": "UCCUGGAUGUCGAGGCAUAGUAUUUAGUUA", "pre-steady-state target cleavage rate": "0.00723 ± 0.0026"}, {"sequence": "UCCUGCUACAGCUUGCAAAGAAUUUAGUUA", "pre-steady-state target cleavage rate": "0.00324 ± 0.0017"}, {"sequence": "UCCUGGAUGUCGUUGCAUAGUAAAUAGUUA", "pre-steady-state target cleavage rate": "0.00437 ± 0.0023"}, {"sequence": "UCCUGGAUGUCGUUGCAUCGUAUUUAGUUA", "pre-steady-state target cleavage rate": "0.00872 ± 0.0025"}, {"sequence": "UCCUGGAUGUGGUUGCAUAGUAAUUAGUUA", "pre-steady-state target cleavage rate": "0.00751 ± 0.0032"}, {"sequence": "UCCUGGAUGUCCUUGGAUAGUAUUUAGUUA", "pre-steady-state target cleavage rate": "0.00762 ± 0.0021"}, {"sequence": "UCCUGGAUGUCCUAGCAUAGUAUAUAGUUA", "pre-steady-state target cleavage rate": "0.00315 ± 0.0027"}, {"sequence": "UCCUGGAUGUCGUUGCAUGGUAUUUAGUUA", "pre-steady-state target cleavage rate": "0.00854 ± 0.0034"}, {"sequence": "UCCUGGUACAGCUUGCAUUGUAUAUAGUUA", "pre-steady-state target cleavage rate": "0.00415 ± 0.0033"}, {"sequence": "UCCUGGAUGUCGAAGCAUAGUAUUUAGUUUA", "pre-steady-state target cleavage rate": "0.00589 ± 0.0023"}, {"sequence": "UCCUGGAUCUGCUUGCAUACUAUUUAGUUA", "pre-steady-state target cleavage rate": "0.0043 ± 0.0023"}, {"sequence": "UCCUGGAUGUCGUUGCUUAGUAUUUAGUUA", "pre-steady-state target cleavage rate": "0.00861 ± 0.002"}, {"sequence": "UCCUGGAUGUCGUUGCAUAGUCAUUUAGUUA", "pre-steady-state target cleavage rate": "0.00434 ± 0.0028"}, {"sequence": "UCCUGGAUCAGCUUGCAUAGAUUUUAGUUA", "pre-steady-state target cleavage rate": "0.00395 ± 0.0023"}, {"sequence": "UCCUGGAUGAGGAUGCAUAGUAUUUAGUAA", "pre-steady-state target cleavage rate": "0.00444 ± 0.002"}, {"sequence": "UCCUGGUACAGCUUGCUUAGUAUUUAGUAA", "pre-steady-state target cleavage rate": "0.00308 ± 0.0025"}, {"sequence": "UCCUCGUACAGCUUGCAUAGUAUAUAGUUA", "pre-steady-state target cleavage rate": "0.00528 ± 0.0018"}, {"sequence": "UCCUGGAACAGCAUGCAUAGUAUUUAGUAA", "pre-steady-state target cleavage rate": "0.00404 ± 0.0034"}, {"sequence": "UCCUGGAUGUCCUUGCAUACAUUUUAGUUA", "pre-steady-state target cleavage rate": "0.00422 ± 0.0019"}, {"sequence": "UCCUGGAUGUCGUUGCAUAGUAUUUAGUCUA", "pre-steady-state target cleavage rate": "0.00433 ± 0.0036"}, {"sequence": "UCCUGGUACAGCUUGGAUAGUUUUUAGUUA", "pre-steady-state target cleavage rate": "0.00594 ± 0.0035"}, {"sequence": "UCCUGGAUGUCCUUGCAUAGUAAAUAGUUA", "pre-steady-state target cleavage rate": "0.00497 ± 0.0022"}, {"sequence": "UCCUGGAUGUCGAACCCAUAGUAUUUAGUUA", "pre-steady-state target cleavage rate": "0.00424 ± 0.0023"}, {"sequence": "UCCUGGAUGUCGUUGCAUAGUAUUUAGUUU [g2:g18:cont:t1U]", "pre-steady-state target cleavage rate": "0.0134 ± 0.0037"}, {"sequence": "UCCUGGAUGUCGAAGCAUAGUAUUUAAGUUA", "pre-steady-state target cleavage rate": "0.00425 ± 0.0022"}, {"sequence": "UCCUCGUACAGCUUGCAUAGUAUUAAGUUA", "pre-steady-state target cleavage rate": "0.00547 ± 0.0019"}, {"sequence": "UCCUGCUAGAGCUUGCAUAGUAUUUACUUA", "pre-steady-state target cleavage rate": "0.00284 ± 0.0026"}, {"sequence": "UCCUGGAUGUGCUUGCAAAGUAUUAAGUUA", "pre-steady-state target cleavage rate": "0.0052 ± 0.0026"}, {"sequence": "UCCUGGAUGUCGUUGCAUAGUAGUUAGUUA", "pre-steady-state target cleavage rate": "0.00511 ± 0.0031"}, {"sequence": "UCCUGGAUGUGCUUGCAUAGUGAUUUAGUUA", "pre-steady-state target cleavage rate": "0.007 ± 0.0031"}, {"sequence": "UCCUGGAUGUGCUUGCAUAGUAUUAUAGUUA", "pre-steady-state target cleavage rate": "0.006 ± 0.0028"}, {"sequence": "UCCUGCUACAGCUUGCAAAGUAUUAAGUUA", "pre-steady-state target cleavage rate": "0.00367 ± 0.0025"}, {"sequence": "UCCUGGUACAGCUUGGAUAGUAUUUUGUUA", "pre-steady-state target cleavage rate": "0.00486 ± 0.0048"}]}]}
